This note sets out measurements from the supplement of paper PMC10849652.

Holding throughout (test): log2 fold change, soluble protein after heating vs DMSO (PISA); higher = thermal stabilisation; K562 lysate, 10 uM; active = over 0.2 and 3.5 SD of the protein, either way, in both replicates (recomputed)
Compound in assay [1]: NCC(=O)Nc1ccc(-n2nc(C(F)(F)F)cc2-c2ccc3c(ccc4ccccc43)c2)cc1
The method, boiled down: (§1)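 Thermal stability, expressed as log-two fold change relative to solvent controls, is given from duplicates. Crude K562 extract in PBS pH 7.4 with 1 mM MgCl2, at 1 mg/mL protein, was treated with 10 μM compound for 30 min and heated in aliquots for 3 min across 48°C-58°C. After pooling, adjustment to 0.5% NP-40 at 4°C and centrifugation at 21,000xg for 90 min, supernatant protein was measured by TMTpro 16plex LC-MS/MS with channel sums equalised.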

Compound in assay [2]: O=C(CCCCCCC(=O)Nc1ccccc1)NO [vorinostat]
The method, boiled down: as §1

Compound in assay [3]: O=C(O)c1ccc2c(c1)nc(Nc1cccc(Cl)c1)c1ccncc12 [silmitasertib]
Put shortly:
as §1

Compound in assay [4]: O=C1NC(=O)C(c2cnc3ccccn23)=C1c1cn2c3c(cc(F)cc13)CN(C(=O)N1CCCCC1)CC2
Put shortly:
as §1

Compound in assay [5]: c1cn2cc(-c3ccc4cn[nH]c4c3)nc(Nc3ccc(N4CCOCC4)cc3)c2n1 [entospletinib]
Put shortly:
as §1

Of roughly 8,800 targets only a part is listed; those with a hit were picked by preference. About 0.5% of all pairs of compound and target were hits. Unmarked numbers belong to inactive results.

Sequence of UniProt Q86XK3 (Q86XK3 whole entry, looked up): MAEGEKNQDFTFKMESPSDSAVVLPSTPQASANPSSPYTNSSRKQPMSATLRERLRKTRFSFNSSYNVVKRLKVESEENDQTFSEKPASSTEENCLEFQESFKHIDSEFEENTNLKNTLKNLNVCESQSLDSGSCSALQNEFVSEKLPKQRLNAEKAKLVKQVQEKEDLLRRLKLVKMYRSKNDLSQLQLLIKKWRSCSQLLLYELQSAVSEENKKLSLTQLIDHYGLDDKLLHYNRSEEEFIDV
Sequence of UniProt Q14534 (Q14534 whole entry, looked up): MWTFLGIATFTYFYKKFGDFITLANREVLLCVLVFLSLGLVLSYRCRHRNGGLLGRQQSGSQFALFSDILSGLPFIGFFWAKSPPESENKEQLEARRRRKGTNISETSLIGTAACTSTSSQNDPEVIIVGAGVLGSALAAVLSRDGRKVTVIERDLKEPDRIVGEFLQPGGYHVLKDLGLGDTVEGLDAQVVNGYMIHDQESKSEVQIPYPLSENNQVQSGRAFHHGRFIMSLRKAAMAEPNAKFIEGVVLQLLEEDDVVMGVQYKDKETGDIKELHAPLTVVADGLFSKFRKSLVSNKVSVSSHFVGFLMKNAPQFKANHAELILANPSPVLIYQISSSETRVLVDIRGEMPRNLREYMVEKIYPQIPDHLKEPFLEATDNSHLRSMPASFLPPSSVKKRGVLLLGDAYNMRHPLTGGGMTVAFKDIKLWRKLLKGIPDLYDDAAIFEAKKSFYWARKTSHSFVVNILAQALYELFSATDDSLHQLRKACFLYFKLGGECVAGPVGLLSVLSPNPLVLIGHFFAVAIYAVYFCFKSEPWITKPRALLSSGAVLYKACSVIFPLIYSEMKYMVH
Sequence of UniProt Q96R06 (Q96R06 whole entry, looked up): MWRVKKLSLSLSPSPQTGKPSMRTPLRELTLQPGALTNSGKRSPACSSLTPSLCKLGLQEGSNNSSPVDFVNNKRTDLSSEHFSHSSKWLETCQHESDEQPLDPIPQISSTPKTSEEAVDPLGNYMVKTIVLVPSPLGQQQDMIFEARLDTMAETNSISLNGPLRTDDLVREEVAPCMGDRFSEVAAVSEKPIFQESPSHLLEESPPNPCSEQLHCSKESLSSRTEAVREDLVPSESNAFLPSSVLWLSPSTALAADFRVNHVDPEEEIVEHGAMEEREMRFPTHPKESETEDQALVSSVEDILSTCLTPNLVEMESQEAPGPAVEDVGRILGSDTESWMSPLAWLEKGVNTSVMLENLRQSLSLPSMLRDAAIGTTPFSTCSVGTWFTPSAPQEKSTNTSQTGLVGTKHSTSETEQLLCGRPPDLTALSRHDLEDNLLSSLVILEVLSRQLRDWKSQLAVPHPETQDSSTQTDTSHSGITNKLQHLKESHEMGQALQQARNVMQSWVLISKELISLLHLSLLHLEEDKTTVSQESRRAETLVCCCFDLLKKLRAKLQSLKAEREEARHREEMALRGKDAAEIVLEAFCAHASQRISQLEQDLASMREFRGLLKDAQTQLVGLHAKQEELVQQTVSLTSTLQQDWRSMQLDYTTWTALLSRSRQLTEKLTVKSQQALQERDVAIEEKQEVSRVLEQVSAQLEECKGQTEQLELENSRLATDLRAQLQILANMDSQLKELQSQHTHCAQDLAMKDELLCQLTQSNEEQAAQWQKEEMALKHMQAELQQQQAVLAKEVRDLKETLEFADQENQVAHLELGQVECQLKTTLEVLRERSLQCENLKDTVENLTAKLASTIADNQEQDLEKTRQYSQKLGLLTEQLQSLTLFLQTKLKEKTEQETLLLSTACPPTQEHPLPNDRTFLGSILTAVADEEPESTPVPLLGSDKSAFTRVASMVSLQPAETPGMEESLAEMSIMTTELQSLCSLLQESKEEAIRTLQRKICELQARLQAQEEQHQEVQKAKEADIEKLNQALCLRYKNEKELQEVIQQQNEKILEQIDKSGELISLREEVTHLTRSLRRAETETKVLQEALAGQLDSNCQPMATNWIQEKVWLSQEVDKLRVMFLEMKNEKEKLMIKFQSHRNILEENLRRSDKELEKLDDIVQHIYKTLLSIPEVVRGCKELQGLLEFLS
Sequence of UniProt Q8TCT8 (Q8TCT8 whole entry, looked up): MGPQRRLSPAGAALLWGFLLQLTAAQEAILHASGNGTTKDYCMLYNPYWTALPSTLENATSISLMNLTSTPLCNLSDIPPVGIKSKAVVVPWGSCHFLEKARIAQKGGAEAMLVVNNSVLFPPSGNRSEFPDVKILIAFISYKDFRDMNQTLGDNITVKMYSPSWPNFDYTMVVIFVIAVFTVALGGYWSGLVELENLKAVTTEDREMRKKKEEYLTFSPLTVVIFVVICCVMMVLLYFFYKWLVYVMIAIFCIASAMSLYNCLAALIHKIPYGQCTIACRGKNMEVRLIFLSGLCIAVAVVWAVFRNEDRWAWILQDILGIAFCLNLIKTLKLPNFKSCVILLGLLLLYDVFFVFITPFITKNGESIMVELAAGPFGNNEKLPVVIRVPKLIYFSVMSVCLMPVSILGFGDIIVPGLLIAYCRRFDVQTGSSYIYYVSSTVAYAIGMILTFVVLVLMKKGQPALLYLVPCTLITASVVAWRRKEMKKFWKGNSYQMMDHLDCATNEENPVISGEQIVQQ
Sequence of UniProt P78314 (P78314 whole entry, looked up): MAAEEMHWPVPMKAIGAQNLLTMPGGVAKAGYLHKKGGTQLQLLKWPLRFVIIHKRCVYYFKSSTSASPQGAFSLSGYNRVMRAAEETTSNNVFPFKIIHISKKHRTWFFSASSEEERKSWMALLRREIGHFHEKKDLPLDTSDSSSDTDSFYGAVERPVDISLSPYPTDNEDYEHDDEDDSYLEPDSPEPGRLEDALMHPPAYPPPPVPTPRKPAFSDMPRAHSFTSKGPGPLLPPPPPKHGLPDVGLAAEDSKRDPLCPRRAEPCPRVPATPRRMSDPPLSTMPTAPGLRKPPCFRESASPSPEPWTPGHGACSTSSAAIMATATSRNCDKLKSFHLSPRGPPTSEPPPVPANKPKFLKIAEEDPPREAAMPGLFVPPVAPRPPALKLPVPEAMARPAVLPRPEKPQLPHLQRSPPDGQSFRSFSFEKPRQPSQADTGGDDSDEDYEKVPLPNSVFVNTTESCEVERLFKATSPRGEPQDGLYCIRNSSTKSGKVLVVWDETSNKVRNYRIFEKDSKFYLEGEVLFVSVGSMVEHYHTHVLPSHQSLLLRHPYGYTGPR
Sequence of UniProt Q9HBR0 (Q9HBR0 whole entry, looked up): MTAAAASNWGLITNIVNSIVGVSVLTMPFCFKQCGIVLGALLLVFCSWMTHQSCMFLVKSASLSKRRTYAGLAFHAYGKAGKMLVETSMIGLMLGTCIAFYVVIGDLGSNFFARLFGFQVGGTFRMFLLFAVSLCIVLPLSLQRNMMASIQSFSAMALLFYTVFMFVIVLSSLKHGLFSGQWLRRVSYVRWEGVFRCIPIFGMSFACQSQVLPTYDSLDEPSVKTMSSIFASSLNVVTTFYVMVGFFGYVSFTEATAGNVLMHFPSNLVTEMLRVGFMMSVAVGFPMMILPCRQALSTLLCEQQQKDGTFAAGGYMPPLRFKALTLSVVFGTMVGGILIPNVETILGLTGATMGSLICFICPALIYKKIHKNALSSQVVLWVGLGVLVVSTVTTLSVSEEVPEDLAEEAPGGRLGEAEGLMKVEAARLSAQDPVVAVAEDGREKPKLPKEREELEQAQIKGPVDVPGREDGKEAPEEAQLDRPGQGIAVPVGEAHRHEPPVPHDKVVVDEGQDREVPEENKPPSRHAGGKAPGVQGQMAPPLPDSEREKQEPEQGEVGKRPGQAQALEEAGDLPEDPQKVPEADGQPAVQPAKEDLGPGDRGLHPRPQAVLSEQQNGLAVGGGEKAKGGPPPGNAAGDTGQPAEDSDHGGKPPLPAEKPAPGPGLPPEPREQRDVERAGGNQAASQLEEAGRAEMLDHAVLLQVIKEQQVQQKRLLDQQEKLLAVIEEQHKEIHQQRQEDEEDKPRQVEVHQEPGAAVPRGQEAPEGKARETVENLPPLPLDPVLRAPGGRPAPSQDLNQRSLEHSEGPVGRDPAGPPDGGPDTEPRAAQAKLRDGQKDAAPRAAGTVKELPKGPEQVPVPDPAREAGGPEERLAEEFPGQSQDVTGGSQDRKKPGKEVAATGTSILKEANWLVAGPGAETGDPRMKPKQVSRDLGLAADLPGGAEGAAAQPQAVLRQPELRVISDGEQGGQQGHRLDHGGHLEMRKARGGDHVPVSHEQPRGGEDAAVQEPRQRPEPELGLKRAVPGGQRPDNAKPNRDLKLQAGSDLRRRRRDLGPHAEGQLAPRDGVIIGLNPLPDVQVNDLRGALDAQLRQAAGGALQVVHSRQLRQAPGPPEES
Sequence of UniProt Q9H668 (Q9H668 whole entry, looked up): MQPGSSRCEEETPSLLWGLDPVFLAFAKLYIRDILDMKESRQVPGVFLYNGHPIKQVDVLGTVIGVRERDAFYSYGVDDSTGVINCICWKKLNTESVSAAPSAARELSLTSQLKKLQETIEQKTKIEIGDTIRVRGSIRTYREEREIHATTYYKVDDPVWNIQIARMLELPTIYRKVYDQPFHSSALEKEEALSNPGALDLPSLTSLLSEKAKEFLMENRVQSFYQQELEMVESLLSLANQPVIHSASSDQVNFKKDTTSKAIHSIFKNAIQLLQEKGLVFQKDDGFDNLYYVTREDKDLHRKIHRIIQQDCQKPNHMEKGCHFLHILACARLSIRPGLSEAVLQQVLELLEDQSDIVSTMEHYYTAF
Sequence of UniProt Q96DI7 (Q96DI7 whole entry, looked up): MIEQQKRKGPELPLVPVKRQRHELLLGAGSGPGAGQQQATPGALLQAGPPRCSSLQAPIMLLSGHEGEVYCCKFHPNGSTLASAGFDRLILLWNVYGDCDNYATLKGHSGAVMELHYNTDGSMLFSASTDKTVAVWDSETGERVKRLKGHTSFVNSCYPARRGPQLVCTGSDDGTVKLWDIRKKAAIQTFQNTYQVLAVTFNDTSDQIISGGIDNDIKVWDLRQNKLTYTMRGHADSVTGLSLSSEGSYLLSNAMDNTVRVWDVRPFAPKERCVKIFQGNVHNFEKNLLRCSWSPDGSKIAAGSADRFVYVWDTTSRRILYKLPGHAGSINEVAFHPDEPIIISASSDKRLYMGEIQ

Take SKA1 (UniProt Q96BD8): the log2 fold change was 0.057 in assay [1]; -0.586 (active) in assay [2]; -0.036 in assay [3]; -0.07 in assay [4]; -0.021 in assay [5].

On to STAR (UniProt P49675), for which the log2 fold change was 0.002 in assay [1]; -0.044 in assay [2]; -0.028 in assay [3]; -0.031 in assay [4]; -0.103 in assay [5].

Take SMARCA4 (UniProt P51532): the log2 fold change in assay [1] is 0.015; in assay [2], -0.246 (active); in assay [3], 0.021; in assay [4] it was -0.028; in assay [5], -0.008.

On to SSU72 (UniProt Q9NP77), for which the log2 fold change in assay [1] was 0.015; in assay [2], 0.112; in assay [3], -0.026; in assay [4], -0.021; in assay [5], -0.014.

For SNX6, A0A0A0MRI2, the log2 fold change in assay [1] was -0.005; in assay [2] it was -0.325 (active); in assay [3], 0.018; in assay [4] it was 0.015; in assay [5], 0.003.

Consider STK25 (UniProt O00506), for which the log2 fold change in assay [1] was -0.024; in assay [2] it was -0.06; in assay [3] it was 0.051; in assay [4] it was -0.03; in assay [5], -0.043.

Regarding SPAG5 (UniProt Q96R06), the log2 fold change in assay [1] is 0.038; in assay [2] it was -0.298 (active); in assay [3] it was 0.042; in assay [4], -0.007; in assay [5], 0.008.

In the case of SHKBP1 (UniProt Q8TBC3), the log2 fold change in assay [1] was -0.031; in assay [2] it was -0.069; in assay [3], -0.06; in assay [4], 0.01; in assay [5], -0.218.

For SMG7 (UniProt Q92540), the log2 fold change is 0.158 in assay [1]; -0.053 in assay [2]; 0.027 in assay [3]; -0.035 in assay [4]; 0.054 in assay [5].

For SRP54 (UniProt P61011), the log2 fold change in assay [1] was 0.003; in assay [2] it was -0.241 (active); in assay [3], 0.008; in assay [4] it was 0.021; in assay [5], -0.004.

Consider SMTN isoform 6 (UniProt P53814), for which the log2 fold change in assay [1] is -0.021; in assay [2], -0.088; in assay [3] it was -0.007; in assay [4], -0.034; in assay [5] it was 0.013.

Regarding STN1 (UniProt Q9H668), the log2 fold change in assay [1] was -0.03; in assay [2] it was -0.2; in assay [3], -0.111; in assay [4] it was 0.126; in assay [5] it was 0.049.

With SH3BP2 isoform 4 (UniProt P78314), the log2 fold change was 0.08 in assay [1], -0.27 in assay [2], 0.092 in assay [3] and -0.017 in assay [4].

For the target SFR1 isoform 2 (UniProt Q86XK3), the log2 fold change in assay [1] is 0.092; in assay [2], -0.074; in assay [3], 0.023; in assay [4], -0.026; in assay [5] it was -0.043.

As to SQLE (UniProt Q14534), the log2 fold change was 0.01 in assay [1]; 0.103 in assay [2]; -0.056 in assay [3]; -0.042 in assay [4]; 0.029 in assay [5].

Turning to SLC25A38 (UniProt Q96DW6), the log2 fold change was -0.093 in assay [1]; 0.109 in assay [2]; 0.129 in assay [3]; -0.019 in assay [4]; -0.075 in assay [5].

Regarding TADA3 (UniProt O75528), the log2 fold change in assay [1] is 0.018; in assay [2] it was -0.289 (active); in assay [3] it was -0.021; in assay [4] it was 0.034; in assay [5], 0.009.

Regarding SLC27A4 (UniProt Q6P1M0), the log2 fold change in assay [1] is -0.127; in assay [2] it was -0.257 (active); in assay [3], 0.016; in assay [4], -0.002; in assay [5], 0.07.

Take SSB (UniProt P05455): the log2 fold change in assay [1] was 0.027; in assay [2], 0.081; in assay [3], 0.01; in assay [4], 0.032; in assay [5] it was 0.005.

Consider SPG11 (UniProt Q96JI7), for which the log2 fold change was -0.001 in assay [1]; -0.399 (active) in assay [2]; 0.062 in assay [3]; 0.04 in assay [4]; -0.098 in assay [5].

With SPPL2A (UniProt Q8TCT8), the log2 fold change in assay [1] is 0.407; in assay [2], -0.106; in assay [3] it was -0.069; in assay [4], 0.047; in assay [5], 0.141.

In the case of SNRNP40 (UniProt Q96DI7), the log2 fold change in assay [1] was 0.01; in assay [2], 0.233; in assay [3] it was -0.012; in assay [4], 0.022; in assay [5] it was 0.03.

Take SNRPD3 (UniProt P62318): the log2 fold change in assay [1] was -0.011; in assay [2], 0.12; in assay [3] it was -0.023; in assay [4], 0.008; in assay [5], -0.027.

For SRPK1 (UniProt Q96SB4), the log2 fold change in assay [1] is -0.043; in assay [2], -0.172; in assay [3], 0.119; in assay [4] it was 0; in assay [5] it was 0.012.

In the case of SLC11A2 isoform 3 (UniProt P49281), the log2 fold change in assay [1] is -0.011; in assay [2] it was 0; in assay [3], -0.047; in assay [4], 0.013; in assay [5], -0.054.

For the target SSBP3 (UniProt Q9BWW4), the log2 fold change was -0.085 in assay [1]; 0.061 in assay [2]; -0.005 in assay [3]; 0.088 in assay [4]; 0.009 in assay [5].

In the case of SLC38A10 (UniProt Q9HBR0), the log2 fold change in assay [1] is -0.034; in assay [2], 0.044; in assay [3], -0.013; in assay [4] it was 0.08; in assay [5] it was 0.024.
